The nature of assay [1]: NS1 protein of Zika virus - qHTS assay to identify small molecule inhibitors in human HEK 293 cells (AID 1347053). Note: series mostly up to about 46 µM; nearly all actives have a fitted effect of over 55% in size. In outline: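 Read-out is a two-antibody TR-FRET for ZIKV NS1, normalized between uninfected cells and infected cells. Compound added 1 h before MR766 infection at MOI 0.5; human HEK 293 cells incubated 24 h, 37 C.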
In general terms: Quantitative high-throughput screening tests each substance at several concentrations.

The nature of assay [2]: qHTS of pediatric cancer cell lines to identify multiple opportunities for drug repurposing: Primary screen for TC32 cells (AID 1347089). Note: nearly all actives have a fitted effect of over 60% in size. In outline: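 Measured quantity: luminescence from CellTiter-Glo, reflecting metabolically active TC32 cells following 48 h of compound. Curves came straight from multi-point titrations, with 8 or 11 points in primary and 11 in confirmatory screening.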

Assay [3] is described as follows: qHTS of pediatric cancer cell lines to identify multiple opportunities for drug repurposing: Primary screen for DAOY cells (AID 1347090). Note: series mostly up to about 46 µM; nearly all actives have a fitted effect of over 55% in size. In outline:
(§1)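 Cell viability, CellTiter-Glo luminescence; 500-1,000 cells/well, 8- or 11-point titration, 48 h compound exposure at 37 degrees C, 5% CO2. Controls: DMSO neutral, bortezomib 2.3 µM final as positive.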

Assay [4] can be described thus: qHTS of pediatric cancer cell lines to identify multiple opportunities for drug repurposing: Primary screen for SJ-GBM2 cells (AID 1347091). In outline:
as §1

The nature of assay [5]: qHTS of pediatric cancer cell lines to identify multiple opportunities for drug repurposing: Primary screen for A673 cells (AID 1347092). Note: nearly all actives have a fitted effect of over 45% in size. In outline: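 Cells are plated, rested 5 h, dosed by pintool, incubated 48 h, then lysed with CellTiter-Glo and read by luminescence. DMSO is the neutral control; bortezomib at 2.3 uM final is the positive control.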
The nature of assay [6]: qHTS of pediatric cancer cell lines to identify multiple opportunities for drug repurposing: Primary screen for SK-N-MC cells (AID 1347093). Note: series mostly up to about 46 µM. In outline: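 Metabolically active cells were quantified by ATP-dependent luminescence (CellTiter-Glo, 15 min at room temperature) following 48 h treatment. Cells had been plated at 500-1,000 per well and settled for 5 h beforehand.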

Assay [7] can be described thus: qHTS of pediatric cancer cell lines to identify multiple opportunities for drug repurposing: Primary screen for NB-EBc1 cells (AID 1347095). An outline of the steps:
(§2)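 Luminescence from CellTiter-Glo served as readout of metabolically active cells after 48 h compound exposure. Titrations: MIPE 11-point, from 0.78 nM; NPC 8-point, from 0.59 nM (final). Concentration-response curves came straight from the primary screen.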

Assay [8] in a line: qHTS of pediatric cancer cell lines to identify multiple opportunities for drug repurposing: Primary screen for U-2 OS cells (AID 1347096). Note: nearly all actives have a fitted effect of over 50% in size. In outline: (§3)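 Cells (500-1,000/well) rested 5 h, then received compounds for 48 h; metabolically active cells were measured by CellTiter-Glo luminescence. Final concentrations spanned up to 46 µM (MIPE, 11-point) or 0.59 nM-46 µM (NPC, 8-point) in primary screens, 11-point in follow-ups.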

Assay [9] is described as follows: qHTS of pediatric cancer cell lines to identify multiple opportunities for drug repurposing: Primary screen for Saos-2 cells (AID 1347097). Note: nearly all actives have a fitted effect of over 40% in size. In outline:
as §2

A short description of assay [10]: qHTS of pediatric cancer cell lines to identify multiple opportunities for drug repurposing: Primary screen for SK-N-SH cells (AID 1347098). Note: nearly all actives have a fitted effect of over 65% in size. An outline of the steps:
as §3

A short description of assay [11]: qHTS of pediatric cancer cell lines to identify multiple opportunities for drug repurposing: Primary screen for NB1643 cells (AID 1347099). Note: nearly all actives have a fitted effect of over 50% in size. Note: potency is the fitted concentration of half-maximal effect. An outline of the steps:
as §2

A short description of assay [12]: qHTS of pediatric cancer cell lines to identify multiple opportunities for drug repurposing: Primary screen for LAN-5 cells (AID 1347100). An outline of the steps: as §3
A short description of assay [13]: qHTS of pediatric cancer cell lines to identify multiple opportunities for drug repurposing: Primary screen for BT-12 cells (AID 1347101). Note: nearly all actives have a fitted effect of over 25% in size. An outline of the steps:
as §3

The nature of assay [14]: qHTS of pediatric cancer cell lines to identify multiple opportunities for drug repurposing: Primary screen for Rh18 cells (AID 1347102). Note: nearly all actives have a fitted effect of over 65% in size. An outline of the steps:
as §3

Assay [15] can be described thus: qHTS of pediatric cancer cell lines to identify multiple opportunities for drug repurposing: Primary screen for OHS-50 cells (AID 1347103). Note: nearly all actives have a fitted effect of over 40% in size. An outline of the steps:
as §3

Assay [16] can be described thus: qHTS of pediatric cancer cell lines to identify multiple opportunities for drug repurposing: Primary screen for RD cells (AID 1347104). Note: nearly all actives have a fitted effect of over 55% in size. In outline:
as §2

Assay [17] can be described thus: qHTS of pediatric cancer cell lines to identify multiple opportunities for drug repurposing: Primary screen for MG 63 (6-TG R) cells (AID 1347105). Note: nearly all actives have a fitted effect of over 50% in size. In outline:
as §2

The nature of assay [18]: qHTS of pediatric cancer cell lines to identify multiple opportunities for drug repurposing: Primary screen for control Hh wild type fibroblast cells (AID 1347106).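 Note: series mostly up to about 46 µM; a drop in luminescence marks cytotoxicity and a rise apparent proliferation; nearly all actives have a fitted effect of over 55% in size.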 An outline of the steps: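 Cells (500-1,000/well) in growth media were settled 5 h at 37 degrees C, then given compounds for 48 h. Viability was read as CellTiter-Glo luminescence. Primary runs used MIPE at 11 points (0.78 nM-46 µM) and NPC at 8 points (0.59 nM-46 µM); follow-ups used 11 points.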

Assay [19] is described as follows: qHTS of pediatric cancer cell lines to identify multiple opportunities for drug repurposing: Primary screen for Rh30 cells (AID 1347107). Note: series mostly up to about 46 µM; nearly all actives have a fitted effect of over 75% in size. In outline:
as §3

Assay [20] is described as follows: qHTS of pediatric cancer cell lines to identify multiple opportunities for drug repurposing: Primary screen for BT-37 cells (AID 1347094). Note: series mostly up to about 57 µM. An outline of the steps: as §2

Inconclusive results are not listed. A number with no mark means an inactive call. Activity calls are given as the source filed them. Calls come from the whole dose curve; as a rule, active = well fitted curve in the direction sought with a large enough effect; inconclusive = small, poorly fitted or top-dose-only effect, or another doubt; inactive = no such curve, though single readings can be large; an effect the other way counts as inactive or inconclusive.

In PubChem BioAssay (NCATS) one finds outcome and Potency data, which are given here for 15 compounds.

Take `CCCCCCCCCCCCCCCCCCO`: the result in [1], in assay [2], in assay [3], in assay [4], in assay [5] and in assay [7] was inactive. The result in [8], in assay [9], in assay [10], in assay [12], in assay [13] and in assay [14] was inactive. Also, the compound was called inactive in assay [15], in [16], in assay [17], in assay [18] and in [19]. Moreover, the Potency entry in assay [6] and in assay [11] was “inactive” each time.

Regarding `NC(=O)N[C@@H](CCC(=O)O)C(=O)O`, the compound was called inactive in assay [1], in assay [2], in assay [3], in [4], in assay [5] and in assay [7]. The compound was classed as inactive in [8], in assay [9], in assay [10], in assay [12], in [13] and in assay [14]. The call in assay [15], in assay [16], in assay [17], in assay [18] and in [19] was inactive. The Potency entry in assay [6] and in assay [11] was “inactive” each time.

In the case of `Cc1cc(OI)c(C(C)C)cc1-c1cc(C(C)C)c(OI)cc1C`, the compound was called inactive in assay [1], in assay [2], in [3], in assay [4], in [5] and in assay [20]. Also, the call in assay [9], in [10], in assay [12], in [13], in assay [14] and in [15] was inactive. Besides, the result in [16], in [18] and in assay [19] was inactive. Further, the Potency entry in [6] and in assay [11] was “inactive” each time.

For the compound `C[C@@H](c1ncncc1F)C(O)(Cn1cncn1)c1ccc(F)cc1F` (some centres undefined), the outcome in assay [1], in [2], in assay [3], in assay [4], in [5] and in assay [7] was inactive. Also, the compound was classed as inactive in assay [8], in [9], in assay [10], in assay [12], in assay [13] and in [14]. Further, the result in assay [15], in assay [16], in [17] and in [19] was inactive. Also, the Potency result in assay [6] was “inactive”.

For the compound `O=C1c2ccccc2S(=O)(=O)N1CCCCN1CCN(c2ncccn2)CC1`, the outcome in assay [1], in [2], in [3], in assay [4], in assay [5] and in assay [7] was inactive. The compound was classed as inactive in [8], in assay [9], in [10], in [12], in assay [13] and in [14]. Moreover, the outcome in assay [15], in assay [16], in assay [18] and in assay [19] was inactive. Besides, in assay [6], the Potency result is “inactive”.

For `CC(C)C[C@@H](N)C(=O)O`, the outcome in assay [1], in assay [2], in assay [3], in assay [4], in assay [5] and in [20] was inactive. The result in [7], in assay [8], in assay [9], in [10], in assay [12] and in assay [13] was inactive. Further, the compound was classed as inactive in [14], in assay [15], in assay [16], in [17], in assay [18] and in [19]. The Potency in [11] was 1 nM (active).

Turning to `CCN(CC)S(=O)(=O)c1ccc(C(=O)O)cc1`, the compound was called inactive in assay [1], in assay [2], in assay [3], in assay [4], in [5] and in [7]. Moreover, the compound was classed as inactive in assay [8], in assay [9], in assay [10], in assay [12], in [13] and in assay [14]. For the same compound, the outcome in assay [15], in assay [16], in assay [17], in [18] and in assay [19] was inactive. In addition, the Potency entry in assay [6] and in [11] was “inactive” throughout.

As to `CC(O)CCCCn1c(=O)c2c(ncn2C)n(C)c1=O` (centres undefined), the compound was called inactive in assay [1], in [2], in assay [3], in assay [4], in [5] and in assay [8]. The compound was called inactive in assay [9], in assay [10], in assay [12], in assay [13], in [14] and in assay [16]. For the same compound, the outcome in [18] and in assay [19] was inactive. In addition, the Potency entry in [6] and in assay [11] was “inactive” in each case.

Consider `O=C(O)Cn1c(C(=O)Nc2nc(-c3ccccc3Cl)cs2)cc2ccccc21`, for which the call in [1], in assay [2], in assay [3], in assay [4], in [5] and in assay [20] was inactive. Besides, the outcome in assay [10], in assay [12], in assay [13], in assay [14], in assay [15] and in assay [16] was inactive. For the same compound, the outcome in assay [18] and in [19] was inactive. Also, in assay [11], the Potency result is “inactive”.

Turning to `CN1C(C)(C)CCCC1(C)C`, the compound was called inactive in assay [1], in assay [2], in assay [3], in assay [4], in assay [5] and in [20]. In addition, the compound was called inactive in assay [9], in [12], in assay [13], in [14], in assay [15] and in assay [16]. For the same compound, the outcome in [17] and in [19] was inactive. For the same compound, the Potency result in assay [6] and in assay [11] was “inactive” each time.

`NS(=O)(=O)c1ccc(C(=O)O)cc1`: the compound was classed as inactive in assay [1], in [2], in assay [3], in assay [4], in [5] and in assay [7]. Also, the compound was called inactive in assay [8], in assay [9], in [10], in [12], in assay [13] and in assay [14]. The call in assay [16], in assay [17], in [18] and in assay [19] was inactive. Also, the Potency result in [6] and in [11] was “inactive” each time.

As for `O=C(Cn1ccnc1[N+](=O)[O-])NCCO`, the compound was called inactive in [1], in [2], in [3], in assay [4], in [5] and in assay [7]. The call in assay [8], in assay [9], in assay [10], in [12], in assay [13] and in [14] was inactive. Further, the compound was called inactive in assay [15], in [16], in assay [18] and in assay [19]. The Potency entry in assay [6] and in assay [11] was “inactive” each time.

Consider `CCOC(=O)OC(C)OC(=O)[C@@H]1N2C(=O)[C@@H](NC(=O)[C@H](N)c3ccccc3)[C@H]2SC1(C)C` (some centres undefined), for which the call in [1], in [2], in assay [3], in [4], in assay [5] and in assay [7] was inactive. The outcome in assay [8], in assay [10], in [12], in [13], in assay [14] and in assay [15] was inactive. Also, the call in assay [16], in assay [17], in assay [18] and in [19] was inactive. Further, the Potency result in assay [6] and in assay [11] was “inactive” in each case.

Regarding `CCCCCCCC(=O)OCC(COC(=O)CCCCCCC)OC(=O)CCCCCCC`, the call in assay [1], in assay [2], in assay [3], in assay [4], in [5] and in [20] was inactive. The result in [7], in [8], in [9], in [10], in assay [12] and in assay [13] was inactive. For the same compound, the outcome in [14], in [15], in [16], in assay [17] and in assay [19] was inactive. Further, the Potency result in [11] was “inactive”.

For `CC1(C)S[C@@H]2[C@H](N=CN3CCCCCC3)C(=O)N2[C@H]1C(=O)O`, the outcome in [1], in [2], in [3], in assay [4], in assay [5] and in assay [7] was inactive. In addition, the call in assay [8], in assay [10], in assay [12], in [13], in assay [14] and in assay [15] was inactive. Also, the call in assay [16], in assay [17], in assay [18] and in assay [19] was inactive. Also, the Potency result in assay [6] and in [11] was “inactive” throughout.
